An excerpt weighted towards active compounds, which were near 18% of everything screened.
TDP1 cell noCPT = qHTS for Inhibitors of human tyrosyl-DNA phosphodiesterase 1 (TDP1): qHTS in cells in absence of CPT | DT40 Tdp1-/- hTDP1 cells, no CPT, ATP luminescence, 48 h | Potency, µM (doses to about 46.2 µM), for the others: top-dose activity change, negative = growth inhibition, usual class: inhibitors | 420,000 tested, 15% active | AID 686978, 2013; further: nearly all actives have a fitted effect of over 55% in size
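Growth of hTDP1-complemented DT40 Tdp1-knockout cells is measured by ATP luminescence after at least 48 hr compound exposure at 37 °C, with DMSO substituting for the 20 nM CPT used in the parallel screen.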
TDP1 block = blocks human tyrosyl-DNA phosphodiesterase 1; recombinant TDP1, AlphaScreen DNA substrate cleavage; 350,000 tested, 0.28% active; Q9NUW8; Potency, µM (series often up to 130 µM), for the others: top-dose activity change, negative = inhibition, actives largely listed as inhibitors; further: nearly all actives have a fitted effect of over 40% in size
Target sequence (Q9NUW8 whole entry, looked up): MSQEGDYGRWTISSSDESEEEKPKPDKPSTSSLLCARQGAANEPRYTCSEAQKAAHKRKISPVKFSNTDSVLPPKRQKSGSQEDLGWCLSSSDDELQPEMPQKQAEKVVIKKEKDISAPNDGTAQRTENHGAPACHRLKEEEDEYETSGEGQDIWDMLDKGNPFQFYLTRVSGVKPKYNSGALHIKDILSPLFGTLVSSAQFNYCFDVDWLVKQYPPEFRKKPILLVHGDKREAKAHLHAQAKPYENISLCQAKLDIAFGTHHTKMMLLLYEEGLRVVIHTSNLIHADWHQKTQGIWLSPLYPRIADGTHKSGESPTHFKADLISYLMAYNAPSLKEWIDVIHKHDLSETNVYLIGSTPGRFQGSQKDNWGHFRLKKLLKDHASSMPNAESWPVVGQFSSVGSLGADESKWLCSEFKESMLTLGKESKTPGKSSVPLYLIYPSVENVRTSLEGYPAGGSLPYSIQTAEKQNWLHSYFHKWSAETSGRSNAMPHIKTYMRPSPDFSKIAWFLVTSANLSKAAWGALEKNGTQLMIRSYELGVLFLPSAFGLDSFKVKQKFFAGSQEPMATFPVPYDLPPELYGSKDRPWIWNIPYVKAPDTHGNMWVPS
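E. coli-derived human Tdp1, 1 nM final. Cpd preinc 15 min RT; substrate 15 nM final, 5 min RT; AS bead mix 10 ug/ml final, 10 min RT. Signal loss = tyrosine-FITC cleavage. No-enzyme wells = max signal.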
VDR inhibitor = inhibitors of human vitamin D receptor; Potency, µM, without a hit: max response, negative = inhibition, hits mostly inhibitors; 400,000 tested, 0.93% active; AID 504847; VDR-SRC2-3 peptide fluorescence polarization, 2 h
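After 23 nl compound addition and a short centrifugation, plates sat for 2 hours at ambient temperature; polarization of fluorescence then indicated loss of VDR binding to peptide SRC2-3.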
DT40 TDP1 CPT = DT40-hTDP1 cell growth loss with CPT | chicken DT40 Tdp1-/-;hTDP1 cells + 20 nM CPT, ATP luminescence, 48 h | Potency, µM (doses to about 46.2 µM), for the others: at the top dose activity change, negative = growth inhibition, hits mostly inhibitors | 420,000 tested, 12% active | AID 686979; further: nearly all actives have a fitted effect of over 55% in size
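Cell growth measured by CellTiter-Glo luminescence after a minimum 48 h, 37 C compound exposure with 20 nM CPT in Tdp1-knockout DT40 cells stably expressing hTDP1, seeded 400/well; qHTS titration format.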
GCN5L2 inh = GCN5L2 (KAT2A) acetyltransferase inhibition | Potency, µM (series often up to 58.9 µM), inactives show top-dose activity change, negative = inhibition, hits mostly inhibitors | AID 504327 | Q92830 | GCN5L2 HAT assay, ThioGlo1 CoA-SH fluorescence | 390,000 tested, 0.21% active
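qHTS, 1536-well. 20nM enzyme, pH 7.5 HEPES/EDTA/Tween-20 buffer; 15 min compound preinc., RT. Start: 75uM H3(1-25), 70uM AcCoA, 50uM ThioGlo1. Read Ex340/Em540 at t=0 (autofluorescence flag) and t=20 min.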
PLK1 PBD block = PLK1 (human) polo-box domain binding inhibition; P53350; Plk1 PBD binding of FITC phosphopeptide, fluorescence polarization; Potency, µM, inactives show max response, negative = inhibition, most hits filed as inhibitors; 360,000 tested, 2.8% active; further: series mostly up to about 57 µM; nearly all actives have a fitted effect of over 65% in size
Starred values were filed as active, the others as inactive; [ ] = another dose, or the depositor's remark. The call rests on the fitted dose curve; in most records, active means well fitted curve in the direction sought with a large enough effect; inconclusive means small, poorly fitted or top-dose-only effect, or another doubt; inactive means no such curve, though single readings can be large; an effect the other way counts as inactive or inconclusive. On the % scale 0 is the no-effect control and ±100 the full control effect; potency means the concentration at half of the fitted maximal effect.

How did CC(C)c1ccc(/C=C(\NC(=O)c2ccccc2)C(=O)NCCCN2CCOCC2)cc1 do in these assays?
TDP1 cell noCPT: -14%; TDP1 block: 1%; VDR inhibitor: 4%; DT40 TDP1 CPT: 9%; GCN5L2 inh: -1%; PLK1 PBD block: 0%

Results for CN(C)c1ccc(NC(=O)c2ccc(COc3cccc(Cl)c3)o2)cc1 ?
TDP1 cell noCPT: inconclusive; TDP1 block: 10%; VDR inhibitor: 2%; DT40 TDP1 CPT: 21µM*; GCN5L2 inh: -10%; PLK1 PBD block: 2%

What do the screens show for `CN1CCC(NC(=O)c2cccc(Oc3ccccc3)c2)CC1`?
TDP1 cell noCPT: -24%; TDP1 block: 2%; VDR inhibitor: -4%; DT40 TDP1 CPT: -25%; GCN5L2 inh: -21%; PLK1 PBD block: 0%

What do the screens show for `O=C(CC1CCCCC1)NCc1ccccc1Cl`?
TDP1 cell noCPT: -23%; TDP1 block: 4%; VDR inhibitor: 6%; DT40 TDP1 CPT: -8%; GCN5L2 inh: -1%; PLK1 PBD block: 2%

What do the screens show for `COc1ccc(C(=O)CCN2CCC(C)CC2)cc1`?
TDP1 cell noCPT: 12µM*; VDR inhibitor: 79µM*; DT40 TDP1 CPT: 13µM*; GCN5L2 inh: 2%; PLK1 PBD block: inconclusive

What do the screens show for `O=c1oc2ccccc2nc1/C=C(O)/C=C/c1ccc(F)cc1`?
TDP1 cell noCPT: 15µM*; TDP1 block: 0%; VDR inhibitor: -26%; DT40 TDP1 CPT: 9.2µM*; GCN5L2 inh: -3%; PLK1 PBD block: 3%

Results for CC1(C(=O)NS(=O)(=O)c2ccc3ccccc3c2)CCN1C(=O)CC1CCCCC1 (stereo not given) ?
TDP1 cell noCPT: 10%; DT40 TDP1 CPT: -3%; PLK1 PBD block: -11%

What do the screens show for `C=CCn1c(=O)c2c3c(sc2n2c(Nc4ccc(OC)cc4)nnc12)CCCC3`?
TDP1 cell noCPT: 8.2µM*; TDP1 block: 9%; VDR inhibitor: 19%; DT40 TDP1 CPT: 9.2µM*; GCN5L2 inh: -1%; PLK1 PBD block: -4%

What do the screens show for `CC1CCN(c2ccc3nnc(CCC(=O)Nc4cccc(F)c4)n3n2)CC1`?
TDP1 cell noCPT: inconclusive; TDP1 block: 3%; VDR inhibitor: -23%; DT40 TDP1 CPT: inconclusive; GCN5L2 inh: -7%; PLK1 PBD block: 27µM*

What do the screens show for `CCOc1ccc(S(=O)(=O)Nc2cccc(C(=O)NCCCn3ccnc3)c2)cc1`?
TDP1 cell noCPT: -30%; TDP1 block: 6%; VDR inhibitor: 0%; DT40 TDP1 CPT: inconclusive; GCN5L2 inh: -1%; PLK1 PBD block: 1%

How did O=C(NCCc1ccccc1)c1ccc2c(c1)CCN2S(=O)(=O)c1ccc(Cl)cc1 do in these assays?
TDP1 cell noCPT: inconclusive; TDP1 block: 2%; VDR inhibitor: 2%; DT40 TDP1 CPT: inconclusive; GCN5L2 inh: -6%

Results for CN(CC(=O)Nc1ccccc1Cl)C(=O)CSc1nnc(N)s1 ?
TDP1 cell noCPT: -4%; VDR inhibitor: 3%; DT40 TDP1 CPT: -9%; GCN5L2 inh: -11%; PLK1 PBD block: -2%

How did CCC(CC)NC(=O)C1CC(=O)N(CCc2ccc(F)cc2)C1 (stereo not given) do in these assays?
TDP1 cell noCPT: -9%; VDR inhibitor: -7%; DT40 TDP1 CPT: -7%; GCN5L2 inh: -1%; PLK1 PBD block: -8%

What do the screens show for `O=Cc1ccc(/C=C2\C=Cc3ccccc32)cc1`?
TDP1 cell noCPT: 6.3µM*; DT40 TDP1 CPT: 5.6µM*

Results for N#CCCN(Cc1ccccc1)C(c1ccnc2ccccc12)c1nnnn1-c1ccc2c(c1)OCCO2 (stereo not given) ?
TDP1 cell noCPT: -88%; DT40 TDP1 CPT: inconclusive; PLK1 PBD block: 6%

Screens as filed in PubChem BioAssay.
